Data from PubChem BioAssay.
Results with a measured potency or affinity are listed apart. A number with no mark means an inactive call. Calls of active or inactive are those of the source. How the calls were made is not given here.

Tests used:
[1] = cytotoxicity in OVCAR8 ovarian cancer cells, dose response, PAX8 project, cell-based, plate reader, dry powder samples (AID 743197); settings: series mostly up to 35 µM
[2] = molecular target: Melanocortin receptor 4 (Homo sapiens) (UniProt P32245); experiment: MC4R antagonists, dose response, counter-screen for LGR2 antagonist project, cell-based, plate reader, cherry pick (AID 743444); settings: MC4R-expressing cells, antagonist mode; series mostly up to 35 µM
[3] = A2780 ovarian cancer cell cytotoxicity, dose response, cytotoxicity control, plate reader, dry powder samples (AID 743046); settings: series mostly up to 35 µM;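 further: 0% = neutral control wells and -100% = cytotoxic reference compound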
[4] = A549 cell cytotoxicity, dose response, cytotoxicity control, plate reader, cherry-pick, antagonist series (AID 743412); settings: series mostly up to 26 µM;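 further: 0% = neutral control wells and -100% = positive control wells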
[5] = HepG2 cell cytotoxicity, dose response, cytotoxicity control, plate reader, cherry-pick, antagonist series (AID 743416); settings: series mostly up to 26 µM;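 further: 0% = neutral control wells and -100% = positive control wells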

For O=C(Cc1cccnc1)N1CCCCN2[C@H](C1)[C@H](c1ccc(C#CC3CCCC3)cc1)[C@@H]2CO, the outcome [1] was “inactive”.

For O=c1c2ccccc2nc(/C=C/c2ccc([N+](=O)[O-])o2)n1-c1ccc(O)cc1, the outcome [2] was “inactive”.

For O=C(Cc1ccccn1)N1CCCCN2[C@@H](CO)[C@@H](c3ccc(-c4ccccc4F)cc3)[C@@H]2C1, the outcome [3] was “inactive” and the outcome [1] was “inactive”.

For COC(=O)c1ccc(NC(=O)CSc2nc3ccc(N4C(=O)C5C6C=CC(C6)C5C4=O)cc3s2)cc1 (centres undefined), the outcome [4] was “inactive”.

For CC(C)(C)n1cc(C(=O)c2ccc3ccccc3c2O)cn1, the outcome [5] was “inactive”.

For O=C(Cc1ccncc1)N1CCCCN2[C@H](C1)[C@H](c1ccc(C#Cc3ccccc3F)cc1)[C@@H]2CO, the outcome [3] was “inactive”.

In the case of O=Cc1cn(Cc2cccc([N+](=O)[O-])c2)c2ccccc12, the outcome [4] is reported as “inactive”.

With O=c1[nH]c2ccccc2n1C1CCN(C(c2ccccc2OC(F)(F)F)c2nnnn2Cc2ccccc2)CC1 (centres undefined) the outcome [5] was “inactive”.

With O=C(Cc1ccccn1)N1CCCCN2[C@@H](CO)[C@@H](c3ccc(-c4ccc(F)cc4)cc3)[C@@H]2C1 the outcome [3] was “inactive” and the outcome [1] was “inactive”.

With Cc1ccc(OC(=O)N(C)C[C@@H]2OCc3ccccc3-c3c(n(C)c4ccccc34)C(=O)N([C@@H](C)CO)C[C@H]2C)cc1 the activity change, negative = cytotoxicity [3] was -16.8% [at 8 µM].

For COc1cccc(-c2nc3ccc(N4CCN(C)CC4)cc3[nH]2)c1, the outcome [5] was “inactive”.

With Clc1cccc(N2Cc3cc(-c4ccccc4)ccc3-n3nncc3C2)c1 the outcome [4] was “inactive” and the outcome [5] was “inactive”.

In the case of COc1ccc(-c2ccc([C@@H]3[C@@H](CO)N4CCCCN(C(=O)Cc5ccccc5)C[C@H]34)cc2)cc1, the outcome [3] is reported as “inactive” and the outcome [1] is reported as “inactive”.

For O=C(O)c1nn(Cc2ccc(Cl)cc2Cl)c2ccccc12, the outcome [4] was “inactive”, the outcome [5] was “inactive” and the outcome [2] was “inactive”.

In the case of CNC(=O)Oc1cccc(-c2cn3cc(Cl)ccc3n2)c1, the outcome [4] is reported as “inactive” and the outcome [5] is reported as “inactive”.

In the case of COc1cc2c(cc1OC)CN(c1ccc([N+](=O)[O-])c(C(F)(F)F)c1)CC2, the outcome [5] is reported as “inactive” and the outcome [2] is reported as “inactive”.
